# tim23-1 inh: growth inhibitors of tim23-1 mutant yeast; S. cerevisiae tim23-1 growth, BacTiter-Glo luminescence, 24 h; actives 1.3% (n = 330,000); AID 463212; inhibition, % at 20 µM;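 active means growth inhibition of the mutant yeast at or above 50%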;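 further: temperature-sensitive mutant grown at 25 °C; plate controls were DMSO-treated mutant yeast for no effect and medium wells lacking yeast for full effect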
# SKKanGAS inh: inhibitors of SKKanGAS S. pyogenes growth in kanamycin (SK-promoter or general growth effect) | BacTiter-Glo, 6 h | inhibition, % at 7.5 µM | actives 1.3% (n = 300,000) | AID 1662;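 active means mean replicate score, as percent of positive control median, at least 50; inconclusive means mean below 50 but one replicate at or above 50; inactive means mean and every replicate below 50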;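 further: strain carries kanamycin resistance gene driven by streptokinase promoter and grows in 40 µg/ml kanamycin; loss of luminescence reflects streptokinase promoter inhibition or plain growth inhibition; 0% = median of DMSO wells and 100% = positive control at its reference dose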
# PfHsp90 set2: inhibits growth of yeast expressing Plasmodium falciparum Hsp90; S. cerevisiae expressing PfHsp90, BacTiter-Glo ATP, 48 h; yeast lacking PDR1 and PDR3 efflux regulators; inhibition, % at 9.4 µM; actives 0.32% (n = 310,000); AID 504621;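 active means every replicate shows inhibition above about 80%, whatever the replicate mean, limit read from the data; inconclusive means mean inhibition reaches the set limit but some replicate falls short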;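 further: 0% = DMSO neutral controls and 100% = 20 µM radicicol positive controls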
# tim10-1 inh: growth inhibitors of tim10-1 mutant yeast | inhibition, % at 20 µM | S. cerevisiae tim10-1 ts strain growth, BacTiter-Glo, 24 h | actives 2.2% (n = 330,000);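 active means inhibition of at least 40%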;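 further: mutant grown at 25 °C; 0% = DMSO wells with yeast and 100% = wells holding no yeast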
# TIM10 inh: TIM10 yeast growth inhibition; S. cerevisiae TIM10 strain growth, BacTiter-Glo luminescence, 24 h; inhibition, % at 10 µM; actives 1.4% (n = 330,000); AID 463195;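 active means inhibition of 40% or more at the single tested concentration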;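 further: wild-type TIM10 isogenic control strain grown at permissive 25 °C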
# Calb FLC: affects C. albicans growth with fluconazole. C. albicans CaCi-2 (fluconazole-resistant clinical isolate) + fluconazole, Alamar Blue growth, 48 h. growth inhibition, % (no concentration beside the values). actives 0.57% (n = 300,000). AID 1979;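 active means growth inhibition above about 58% in most replicates, limit read from the data, passing the limit was not always enough; inconclusive means exactly half the replicates above a set limit; inactive means most replicates below a set limit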;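 further: all wells also contain fluconazole at 8 µg/ml as a sub-toxic cotreatment; 0% = median of DMSO wells and 100% = median of geldanamycin control wells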
# tim10 confirm: confirmation of TIM10 yeast growth inhibitors. shares compounds with TIM10 inh. S. cerevisiae tim10 strain growth, BacTiter-Glo luminescence, 24 h. inhibition, % at 10 µM. actives 63% (n = 4,600). AID 463215;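 active means inhibition of yeast growth at or above a set limit in either of two replicates at 10 µM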;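 further: this counterscreen used the strain with wild-type TIM10; 0% = yeast with DMSO and 100% = medium wells lacking yeast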
# tim23-1 confirm: tim23-1 yeast growth inhibition, confirmed. actives 83% (n = 4,400). inhibition, % at 20 µM. S. cerevisiae tim23-1 growth, BacTiter-Glo luminescence, 24 h. shares compounds with tim23-1 inh;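 active means inhibition above about 39% in either of two replicate wells at 20 µM, limit read from the data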;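 further: temperature-sensitive tim23-1 mutant grown at 25 °C; 0% = DMSO wells with yeast and 100% = medium wells without yeast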
# Numbers without * were called inactive; u = inconclusive; x = no result shown. Compounds with a hit are over-represented: about 4.7% of the library has one in this group of screens.
SMILES,tim23-1 inh,SKKanGAS inh,PfHsp90 set2,tim10-1 inh,TIM10 inh,Calb FLC,tim10 confirm,tim23-1 confirm
Cc1cc(S(=O)(=O)c2ccc([N+](=O)[O-])cn2)ccc1Br,86.3*,2.2,69.4,22.0,44.4*,-32.0,60.5*,80.6*
C=CCn1c(-c2cccc3ccccc23)n[nH]c1=S,21.7,-4.3,6.9,28.4,35.9,-16.4,x,x
CCN(CC)c1ccc(/C=N/NC(=O)c2c(Cl)cnn2C)c(O)c1,66.5*,11.1,20.4,36.3,58.1*,4.0,13.2,62.2*
CC(=O)CC(=O)Nc1ccc(Cl)cn1,24.9,1.4,9.1,14.3,11.7,0.5,x,x
O=C(Nc1cc(-c2nc3ncccc3o2)ccc1Cl)c1ccc([N+](=O)[O-])o1,86.4*,15.0,-15.8,26.5,43.0*,-4.5,28.2,86.0*
CCCn1nnc(NC(=O)c2ccc(-c3cccc(Cl)c3)o2)n1,69.0*,-0.3,-25.9,33.9,51.1*,36.3,32.0*,73.6*
Cc1ccc(C(=O)NC(=S)NCC(=O)c2ccccc2)cc1,-3.5,-4.6,-8.4,10.6,4.1,25.7,x,x
COc1ccc(NC(=O)NCCCCc2ccccc2)c(OC)c1,6.1,u,-2.8,3.7,-4.7,-4.6,x,x
CN(CCOc1ccc(Cl)cc1)C(=O)Cc1ccc(S(=O)(=O)N2CCOCC2)s1,17.9,x,10.5,8.8,17.6,x,x,x
O=C(Nc1cc(Cl)cc(Cl)c1)N1CCCC1,53.7*,58.7*,13.1,21.8,48.4*,14.5,25.4,45.6*
COc1cc(-c2csc(CCn3nc(C)cc3C)n2)cc(OC)c1OC,12.6,0.1,-10.7,28.6,17.0,3.0,x,x
CCn1c(SCc2ccc(Cl)cc2)nc2nc3c(cc2c1=O)CCCC3,26.8,24.6,-8.8,11.6,16.1,1.8,x,x
COCCOC(=O)C1=C(C)NC(C)=C(C(=O)OC(C)C)C1c1cccc([N+](=O)[O-])c1 (stereo not drawn),38.8,0.2,2.5,22.5,12.8,5.7,x,x
CN(C)c1ccc(C(=O)N/N=C/c2cc(Br)cc(Br)c2O)cc1,31.7,35.0,x,25.0,38.9,72.5,x,x
Cn1ncc(Cl)c1C(=O)N/N=C/c1cc2c(cc1[N+](=O)[O-])OCO2,-3.2,-2.2,0.9,17.0,5.1,-6.4,x,x
COc1cccc(/C=N/Nc2ncnc3scc(-c4ccccc4)c23)c1O,59.0*,82.0*,100.1*,11.2,54.5*,108.5*,67.1*,59.7*
CCCC(=O)Nc1nc2ccc(C(=O)OCC)cc2s1,22.1,-1.0,-11.0,20.8,9.6,-14.9,x,x
N=c1oc2cc(O)ccc2cc1C(=O)Nc1ccc(Br)cc1,55.1*,19.4,-13.8,33.5,41.1*,-2.6,25.1,56.2*
O=C(CSc1nnnn1Cc1ccccc1)c1ccc(F)cc1,53.7*,-2.3,-12.7,18.7,29.0,-6.0,x,52.4*
Nc1c(C(=O)Nc2ccccc2)sc2nc(-c3ccco3)ccc12,63.7*,18.5,x,35.8,67.5*,12.4,63.5*,85.2*
COc1ccccc1[C@]1(C)ON(c2ccccc2C(F)(F)F)C1=O,68.9*,x,-22.6,-50.9,63.5*,x,57.8*,-54.8
Cn1c(CSc2nc3ccccc3s2)nc2ccccc21,58.5*,18.6,9.5,37.9,46.0*,-13.0,42.6*,64.9*
COc1ccc(C(=O)Oc2ccc(F)cc2C(=O)/C=C/c2ccc(OC)c(OC)c2)cc1,38.6,0.7,-3.8,24.4,27.4,4.9,x,x
Cc1ccc2nc(-c3ccc4c(c3)OCCO4)cn2c1,51.2*,-9.0,-5.7,34.4,74.3*,-6.7,75.6*,52.1*
CCN(CC)CCOC(=O)c1ccc(NC(=O)C2(c3ccccc3)CCCC2)cc1,95.2*,1.7,-1.1,-0.2,10.0,-4.5,x,4.8
SMILES,tim23-1 inh,SKKanGAS inh,PfHsp90 set2,tim10-1 inh,TIM10 inh,Calb FLC,tim10 confirm,tim23-1 confirm
C=CCC[C@@H](Cc1ccc(F)cc1)C(=O)OC[C@@H](Cc1ccccc1)NC(=O)[C@@H](CC=C)CC(=O)N[C@@H](CO)Cc1ccccc1,8.7,x,8.2,6.1,3.2,x,x,x
C#CCOCCOCCOCCNc1nc(N2CCN(C(=O)CCCCCCCCCCNC(=O)[C@H]([C@@H](C)CC)n3cc(CCCCN=C(N)N)nn3)CC2)nc(N2CCN(C(=O)CCCCCCCCCCNC(=O)[C@H](CCCCN)n3cc(C[C@@H](C)CC)nn3)CC2)n1,52.1*,x,x,25.9,17.6,x,x,44.7*
c1ccc(NCc2nc3ccccc3n2CCOc2ccccc2)cc1,52.5*,11.1,5.2,34.5,42.6*,-2.0,50.0*,52.0*
Oc1ccc(Cl)cc1-c1cc(-c2ccco2)[nH]n1,71.8*,9.5,-35.9,37.6,49.1*,2.2,38.1*,14.8
CN(NS(=O)(=O)c1ccc(F)cc1)c1ncc(C(F)(F)F)cc1Cl,9.7,3.7,-29.1,16.1,12.1,-1.2,x,x
CC(=O)n1cc(N(C(=O)CCl)c2ccccc2)c2ccccc21,53.7*,-3.2,10.6,31.9,22.1,43.2,x,38.3
COc1ccc(CNS(=O)(=O)c2cn(C)c(=O)n(C)c2=O)cc1,-15.3,-1.4,5.1,-3.4,-3.0,2.8,x,x
Cc1ccc(C)c(C(=O)Nc2cc(C)nn2-c2nc(C)cc(C)n2)c1,53.8*,48.0,-24.9,8.9,43.2*,20.8,42.8*,48.3*
CCC(=O)Nc1ccccc1Sc1ncnc2scc(-c3ccccc3)c12,56.9*,-3.0,-19.5,32.5,43.1*,10.7,32.4*,50.2*
CCCCn1c(N)c(N(CC(C)C)C(=O)c2cc(S(=O)(=O)N3CCCCC3)ccc2C)c(=O)[nH]c1=O,18.3,-5.1,20.2,14.8,7.1,15.9,x,x
CCn1c(=O)c(C(=O)Nc2ccccc2C)c(O)c2ccccc21,-4.6,-3.1,4.7,-5.1,-3.6,-13.6,x,x
COc1ccc(OC)c2[nH]c(C(=O)N/N=C/c3ccccc3O)cc12,54.3*,113.5*,15.7,13.6,44.7*,89.5*,26.2,49.8*
C=CCN1C(=O)C2C(C(=O)NC3CCCC3)C3C=CC2(O3)C1C(=O)NC1CCCC1 (stereo not drawn),-3.2,1.6,8.7,6.5,-8.2,-6.9,x,x
O=C(C=Cc1ccco1)c1cc(Cl)ccc1O,x,x,2.2,x,x,x,x,x
O=S(=O)(NCc1ccc(F)cc1)c1ccc(Br)cc1Br,34.6,x,x,17.6,14.1,x,x,x
Cc1cccc(N2CCN(S(=O)(=O)c3ccc4c(c3)NC(=O)CS4)CC2)c1C,62.5*,16.0,-49.8,38.7,40.2*,-17.5,35.5*,28.0
COc1cccc(C(Nc2ccccn2)c2c(NC(=O)c3ccco3)sc(C)c2C)c1 (stereo not drawn),14.4,4.7,24.7,29.6,22.5,-21.6,x,x
Oc1c(Br)cc(Br)cc1C=Nc1ccc2c(c1)OCCO2,83.7*,6.2,22.4,24.8,55.7*,-27.3,34.2*,91.6*
O=C(COc1ccccc1-c1ccccc1)N/N=C/c1cccc2ccccc12,10.1,43.9,-13.8,18.6,21.1,6.2,x,x
COc1cccc2c1C(=O)c1c(O)c3c(c(O)c1C2=O)C[C@@](O)(C(C)=O)C[C@@H]3O[C@H]1C[C@H](N)[C@H](O)[C@H](C)O1,x,x,48.9,x,x,x,x,x
N#CC1=C(N2CCCCC2)c2cc3c(n2C1=O)CCCC3,51.6*,3.1,-20.9,34.1,44.5*,0.7,32.7*,56.8*

# Source: PubChem
